Measurements reported in PubChem BioAssay (NCATS).
Records with an inconclusive call do not appear. The source made the active and inactive calls. Unless noted, calls follow the shape of the dose curve; as a rule, active = well fitted curve in the direction sought with a large enough effect; inconclusive = small, poorly fitted or top-dose-only effect, or another doubt; inactive = no such curve, though single readings can be large; an effect the other way counts as inactive or inconclusive.

Key:
[1] = KB-3-1 P-gp reporter qHTS against the NCATS DSHEA and TCM libraries (AID 1919975); also: 0% is about no effect
Outline: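 CellTiter-Glo luminescence viability readout; KB-3-1 parental cells, 500/well, attached ~4 h, then compound for ~72 h, 37C, 5% CO2. Bortezomib intraplate control.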

[2] = biological target: Cytochrome P450 1A2 (Homo sapiens) (UniProt P05177); assay: qHTS for inhibitors of CYPIA2 against the NCATS DSHEA and TCM libraries (AID 1919976); also: potency is read from the fitted curve at half-maximal effect; as to activity change, negative = inhibition: % is scaled to controls: 0 for no effect and ±100 for the full control effect
Outline: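 Reaction started with 1x NADPH regeneration solution and run 30-45 min, room temperature, protected from light, after compounds sat 15 min with CYP1A2 and pro-luciferin substrate. P450-Glo detection gave luminescence; furafylline served as control.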

[3] = qHTS Counterscreen for compound interference against the NCATS DSHEA and TCM libraries (AID 1919978); conditions: firefly luciferase detection reagent interference, luminescence;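 also: compounds preincubated with 1 µM D-luciferin or buffer before detection reagent; % of control where 0% means no effect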
Outline: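 Luminescence counterscreen for detection-kit interference: compounds at 19.5 nM–39.8 uM final, 15 min RT with 1 uM D-luciferin or buffer only; detection reagent added, 30 min RT, then read.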

[4] = Dual reporter qHTS for agonist of Pregnane X Receptor (hPXR) against the NCATS DSHEA and TCM libraries: Fluorescence readout (AID 1920058); also: 0% is about no effect
Outline: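 Viability readout (CellTiter-Fluor, 405/540 nm, 1 h) from agonist-mode PXR dual reporter in hPXR-Luc HepG2 cells. Substances ~24 h, 37 °C, 5% CO2; rifampicin reference, tetraoctyl ammonium bromide cytotoxic control.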

[5] = biological target: Nuclear receptor subfamily 1 group I member 2 (Homo sapiens) (UniProt O75469); assay: Dual reporter qHTS for agonist of Pregnane X Receptor (hPXR) against the NCATS DSHEA and TCM libraries: Luminescence readout (AID 1920059); also: potency is read from the fitted curve at half-maximal effect; as to activation: 0% is about no effect
Outline: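 Luminescent PXR reporter read (ONE-Glo) after a CellTiter-Fluor viability read, following 24 h, 37C treatment of HepG2 cells stably carrying hPXR-Luc.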

[6] = biological target: Nuclear receptor subfamily 1 group I member 2 (Homo sapiens) (UniProt O75469); assay: Dual reporter qHTS for antagonist of Pregnane X Receptor (hPXR) against the NCATS DSHEA and TCM libraries: Luminescence Readout (AID 1920060);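 also: HepG2 cells carrying hPXR luciferase reporter stimulated with rifampicin at 2 µM; 0% is about no effect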
Outline: (§1)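 Antagonist mode: rifampicin 2 uM final co-added with compounds to hPXR-LucHepG2 cells for 24 h at 37C. Viability by CellTiter-Fluor, Ex/Em 405/540 nm, 1 h; reporter by ONE-Glo luminescence.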

[7] = Dual reporter qHTS for antagonist of Pregnane X Receptor (hPXR) against the NCATS DSHEA and TCM libraries: Fluorescence Readout (AID 1920061); also: 0% is about no effect
Outline: as §1

[8] = qHTS profiling for inhibitors of Plasmodium falciparum proliferation (AID 504749); also: nearly all actives have a fitted effect of over 60% in size; also: potency is read from the fitted curve at half-maximal effect;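 as to activity, negative = inhibition: 0% = DMSO vehicle and full inhibition = artemisinin control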; conditions: P. falciparum in erythrocytes, SYBR Green DNA, 72 h
Outline: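 SYBR Green fluorescence of parasite DNA, read after lysis and overnight dark incubation, measured growth over 72 h in erythrocyte culture at 0.3% parasitemia and 2.5% hematocrit. Data normalised to DMSO and 0.29 uM artemisinin, with plate-drift correction.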

[9] = biological target: Cytochrome P450 2C19 (Homo sapiens) (UniProt P33261); assay: qHTS for inhibitors of CYP2C19 against the NCATS DSHEA and TCM libraries (AID 1919974);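 also: luminescence from luciferin released by CYP2C19 oxidation of a pro-luciferin substrate; % is scaled to controls: 0 for no effect and ±100 for the full control effect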
Outline: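 Each CYP isoform and its pro-luciferin substrate, at isoform-specific final concentrations, were preincubated 15 min at RT with substances. NADPH regeneration solution (1x) started a 30-45 min reaction, and P450-Glo luminescence was read.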

[10] = qHTS drug screen for cell cycle checkpoint inhibitors in PARPi-resistant BRCA-mutant ovarian cancer cell lines. (AID 1963452; calls by dose curve); conditions: PEO1/OlaR viability, CellTiter-Glo luminescence, 96 h, stronger effect = lower value
Outline: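 PEO1, PEO4 and PEO1/OlaR ovarian cancer cells, 600 per well, exposed 96 h at 37C to a dilution series. Viability read by CellTiter-Glo luminescence, normalized to DMSO and empty wells; activity summarized as Z-AUC.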

[11] = at 28.7 µM (top of the series), parasite line A
[12] = at 28.7 µM (top of the series), parasite line B
[13] = measured here: PEO1 parental Z-AUC

Sequence of Nuclear receptor subfamily 1 group I member 2 (Homo sapiens) (O75469 whole entry, looked up): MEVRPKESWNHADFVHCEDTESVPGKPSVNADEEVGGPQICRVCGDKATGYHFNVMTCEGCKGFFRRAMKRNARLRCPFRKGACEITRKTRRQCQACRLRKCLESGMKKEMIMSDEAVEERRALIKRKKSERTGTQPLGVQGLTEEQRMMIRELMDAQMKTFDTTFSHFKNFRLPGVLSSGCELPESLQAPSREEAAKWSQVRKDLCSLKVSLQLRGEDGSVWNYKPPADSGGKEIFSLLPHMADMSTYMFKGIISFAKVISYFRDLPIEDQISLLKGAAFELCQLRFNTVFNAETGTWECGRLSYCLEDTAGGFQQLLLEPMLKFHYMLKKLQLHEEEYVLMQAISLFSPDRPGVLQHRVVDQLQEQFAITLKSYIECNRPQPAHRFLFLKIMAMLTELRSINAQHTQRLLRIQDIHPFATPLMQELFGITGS
Sequence of Cytochrome P450 2C19 (Homo sapiens) (P33261 whole entry, looked up, canonical isoform): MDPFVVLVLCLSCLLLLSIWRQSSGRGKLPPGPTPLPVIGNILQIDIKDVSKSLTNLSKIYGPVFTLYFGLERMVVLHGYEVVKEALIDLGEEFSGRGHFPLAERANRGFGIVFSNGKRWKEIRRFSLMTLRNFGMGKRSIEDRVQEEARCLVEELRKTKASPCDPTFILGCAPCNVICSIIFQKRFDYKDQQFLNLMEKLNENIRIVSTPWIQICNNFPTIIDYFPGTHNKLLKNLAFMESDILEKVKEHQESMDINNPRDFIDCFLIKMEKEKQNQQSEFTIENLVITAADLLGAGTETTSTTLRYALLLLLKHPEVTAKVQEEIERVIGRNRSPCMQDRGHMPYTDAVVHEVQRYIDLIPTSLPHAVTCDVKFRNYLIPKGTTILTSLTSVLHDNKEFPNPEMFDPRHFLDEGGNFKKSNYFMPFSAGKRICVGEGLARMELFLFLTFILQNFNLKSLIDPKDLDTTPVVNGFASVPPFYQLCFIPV
Sequence of Cytochrome P450 1A2 (Homo sapiens) (P05177 whole entry, looked up): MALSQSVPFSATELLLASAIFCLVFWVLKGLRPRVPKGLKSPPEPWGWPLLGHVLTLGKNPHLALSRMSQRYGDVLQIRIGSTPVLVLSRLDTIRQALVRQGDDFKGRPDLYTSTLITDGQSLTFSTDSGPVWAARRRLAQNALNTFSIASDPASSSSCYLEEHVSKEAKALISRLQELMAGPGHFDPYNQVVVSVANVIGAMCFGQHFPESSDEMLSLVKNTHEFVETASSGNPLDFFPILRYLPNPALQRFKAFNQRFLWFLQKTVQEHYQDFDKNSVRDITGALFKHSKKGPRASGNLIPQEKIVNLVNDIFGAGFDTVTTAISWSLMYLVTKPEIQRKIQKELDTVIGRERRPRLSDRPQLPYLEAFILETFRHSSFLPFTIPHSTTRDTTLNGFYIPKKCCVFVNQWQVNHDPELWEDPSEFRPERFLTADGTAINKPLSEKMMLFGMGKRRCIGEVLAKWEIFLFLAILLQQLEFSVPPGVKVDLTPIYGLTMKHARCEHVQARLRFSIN

In the case of `CC1=CCC2CC1C2(C)C` (stereo not drawn), the outcome [1] is reported as “inactive”, the Potency [2] is reported as 3.55 µM (active) and the max response [3] is reported as 3.27% (inactive). The outcome [4] was “inactive”, the Potency [5] was “inactive” and the outcome [6] was “inactive”. The outcome [7] was “inactive”, the activity, negative = inhibition [8, 11] was 10.5% (inactive) and the activity, negative = inhibition [8, 12] was 12.9% (inactive).
In the case of `CC(=O)Oc1cccc2c1C(=O)c1c(OC(C)=O)cc(C(=O)O)cc1C2=O`, the activity, negative = inhibition [8, 12] is reported as -5.47% (inactive).
In the case of `COC1=C(OC)C(=O)C(C/C=C(\C)CC/C=C(\C)CC/C=C(\C)CC/C=C(\C)CC/C=C(\C)CC/C=C(\C)CC/C=C(\C)CC/C=C(\C)CC/C=C(\C)CCC=C(C)C)=C(C)C1=O`, the Potency [9] is reported as “inactive”, the outcome [1] is reported as “inactive” and the max response [3] is reported as 5.89% (inactive). The outcome [4] was “inactive”, the Potency [5] was “inactive” and the outcome [6] was “inactive”. For the same compound, the outcome [7] was “inactive”, the Z-AUC [10] was -0.238 (inactive) and the Z-AUC [10, 13] was -0.0279. For the same compound, the Z-AUC ([10]; measured here: PEO4 Z-AUC) was 0.209, the activity, negative = inhibition [8, 11] was -2.4% (inactive) and the activity, negative = inhibition [8, 12] was 5.89% (inactive).
For `CNC(=O)c1c(I)c(C(=O)NCC(=O)Nc2c(I)c(C(=O)O)c(I)c(C(=O)NCCO)c2I)c(I)c(N(C)C(C)=O)c1I`, the activity, negative = inhibition [8, 12] was 2.12% (inactive).
With `CC/C=C\C/C=C\C/C=C\CCCCCCCC(=O)O` the outcome [1] was “inactive”, the Potency [2] was “inactive” and the max response [3] was -1.87% (inactive). The outcome [4] was “inactive”, the Potency [5] was “inactive” and the outcome [6] was “inactive”. For the same compound, the outcome [7] was “inactive”, the activity, negative = inhibition [8, 11] was -1.47% (inactive) and the activity, negative = inhibition [8, 12] was -1.74% (inactive).
In the case of `Cc1ncc(C[n+]2csc(CCO)c2C)c(N)n1`, the outcome [1] is reported as “inactive”, the max response [3] is reported as -0.256% (inactive) and the outcome [4] is reported as “inactive”. For the same compound, the Potency [5] was “inactive”, the outcome [7] was “inactive” and the activity, negative = inhibition ([8]; at 12.8 µM (top of the series), parasite line A) was 5.7% (inactive). The activity, negative = inhibition ([8]; at 12.8 µM (top of the series), parasite line B) was 7.59% (inactive).
With `CC/C=C\C/C=C\C/C=C\C/C=C\C/C=C\CCCC(=O)O` the Potency [9] was “inactive”, the outcome [1] was “inactive” and the Potency [2] was “inactive”. For the same compound, the max response [3] was 0.593% (inactive), the outcome [4] was “inactive” and the Potency [5] was “inactive”. For the same compound, the outcome [6] was “inactive”, the outcome [7] was “inactive” and the activity, negative = inhibition [8, 11] was -4.56% (inactive). For the same compound, the activity, negative = inhibition [8, 12] was -6.54% (inactive).
In the case of `Oc1ccc(/C=C/c2cc(O)cc(O)c2)cc1`, the outcome [1] is reported as “inactive”, the max response [3] is reported as -1.38% (inactive) and the outcome [4] is reported as “inactive”. For the same compound, the Potency [5] was 31.6 µM (active), the outcome [6] was “inactive” and the outcome [7] was “inactive”. The Z-AUC [10] was 0.778 (inactive), the Z-AUC [10, 13] was 1.04 and the Z-AUC ([10]; measured here: PEO4 Z-AUC) was 0.679.
For `Oc1cccc(O)c1O`, the Potency [9] was “inactive”, the outcome [1] was “inactive” and the Potency [2] was “inactive”. For the same compound, the max response [3] was -3.78% (inactive), the outcome [4] was “inactive” and the Potency [5] was “inactive”. The outcome [6] was “inactive”, the outcome [7] was “inactive” and the activity, negative = inhibition [8, 11] was -26.1% (inactive). For the same compound, the activity, negative = inhibition [8, 12] was -8.69% (inactive).
In the case of `CO[C@H]1O[C@@H]2O[C@@]3(C)CC[C@H]4[C@H](C)CC[C@@H]([C@H]1C)[C@@]24OO3`, the Z-AUC [10] is reported as -0.105 (inactive), the Z-AUC [10, 13] is reported as 0.613 and the Z-AUC ([10]; measured here: PEO4 Z-AUC) is reported as 0.87.
With `CC[C@H]1OC(=O)[C@H](C)[C@@H](O[C@H]2C[C@@](C)(OC)[C@@H](O)[C@H](C)O2)[C@H](C)[C@@H](O[C@@H]2O[C@H](C)C[C@H](N(C)C)[C@H]2O)[C@](C)(O)C[C@@H](C)CN(C)[C@H](C)[C@@H](O)[C@]1(C)O` the Z-AUC [10] was 1.04 (inactive), the Z-AUC [10, 13] was 0.718 and the Z-AUC ([10]; measured here: PEO4 Z-AUC) was 1.23.
For `CNC(=O)[C@H](Cc1c[nH]c2ccccc12)NC(=O)[C@@H](CC(=O)NO)CC(C)C`, the Z-AUC [10] was 0.599 (inactive), the Z-AUC [10, 13] was 0.54 and the Z-AUC ([10]; measured here: PEO4 Z-AUC) was 0.809. The Potency ([8]; parasite line A) was 11.2 µM (active).
For `C[C@H]1O[C@@H](O[C@H]2[C@@H](O)C[C@H](O[C@H]3[C@@H](O)C[C@H](O[C@H]4CC[C@@]5(C)[C@H](CC[C@@H]6[C@@H]5C[C@@H](O)[C@]5(C)[C@@H](C7=CC(=O)OC7)CC[C@]65O)C4)O[C@@H]3C)O[C@@H]2C)C[C@H](O)[C@@H]1O`, the Z-AUC [10] was -1.16 (inactive), the Z-AUC [10, 13] was -1.92 and the Z-AUC ([10]; measured here: PEO4 Z-AUC) was -1.33. For the same compound, the activity, negative = inhibition [8, 11] was -10.9% (inactive) and the activity, negative = inhibition [8, 12] was 10.4% (inactive).
In the case of `CC(C)Cc1ccc([C@@H](C)C(=O)NS(C)(=O)=O)cc1`, the Z-AUC [10] is reported as 1.32 (inactive), the Z-AUC [10, 13] is reported as 0.781 and the Z-AUC ([10]; measured here: PEO4 Z-AUC) is reported as 0.752. For the same compound, the activity, negative = inhibition [8, 11] was 3.44% (inactive) and the activity, negative = inhibition [8, 12] was -5.62% (inactive).
For `CCCCC/C=C\C/C=C\C/C=C\CCCCC(=O)O`, the activity change, negative = inhibition [9] was 19.3% [at 4.27 µM] (inactive), the activity change, negative = inhibition [1] was -0.723% [at 3.26 µM] (inactive) and the activity change, negative = inhibition [2] was 7.42% [at 4.62 µM] (inactive). The max response [3] was -1.8% (inactive), the activation [5] was -11.8% [at 5 µM] (inactive) and the activity change, negative = inhibition [6] was -11% [at 5 µM] (inactive). The activity change, negative = inhibition [7] was 4.34% [at 5 µM] (inactive), the activity, negative = inhibition [8, 11] was -2.11% (inactive) and the activity, negative = inhibition [8, 12] was -8.25% (inactive).
For `CN(C)CCOc1ccc(/C(=C(/CCCl)c2ccccc2)c2ccccc2)cc1`, the Z-AUC [10] was 0.623 (inactive), the Z-AUC [10, 13] was 0.97 and the Z-AUC ([10]; measured here: PEO4 Z-AUC) was 0.656. The activity, negative = inhibition [8, 11] was -4.58% (inactive) and the activity, negative = inhibition [8, 12] was -0.289% (inactive).
With `C=CC[C@@H]1/C=C(\C)C[C@H](C)C[C@H](OC)[C@H]2O[C@@](O)(C(=O)C(=O)N3CCCC[C@H]3C(=O)O[C@H](/C(C)=C/[C@@H]3CC[C@@H](O)[C@H](OC)C3)[C@H](C)[C@@H](O)CC1=O)[C@H](C)C[C@@H]2OC` the Z-AUC [10] was 1.09 (inactive), the Z-AUC [10, 13] was 0.699 and the Z-AUC ([10]; measured here: PEO4 Z-AUC) was 1.02. For the same compound, the Potency ([8]; parasite line A) was 2 µM (active) and the Potency ([8]; parasite line B) was 1.26 µM (active).
In the case of `Cn1c(=O)c2c(ncn2CCOC(=O)C(C)(C)Oc2ccc(Cl)cc2)n(C)c1=O`, the activity, negative = inhibition [8, 11] is reported as -0.561% (inactive).
